# Assay results taken from the antibiotic and cytotoxicity screens of Wong et al. (2023).
# Among all 39,000 compounds or so, about 3,300 (8.5%) were called active. What follows is part of a selection rich in actives, with near analogues and random picks from the rest.
# Tested on: HepG2
# Assay: cytotoxicity call (relative viability < 0.9)
# Details: 10 µM
row,SMILES,cytotoxicity call
1,C[C@@H]1CN([C@@H](C)CO)C(=O)c2cccc(NC(=O)Nc3ccc(C(F)(F)F)cc3)c2O[C@@H]1CN(C)Cc1ccc(C(F)(F)F)cc1,inactive
2,C[C@@H]1CN([C@H](C)CO)C(=O)Cc2cc(NC(=O)Nc3ccc(C(F)(F)F)cc3)ccc2O[C@@H]1CN(C)C(=O)Nc1ccc(C(F)(F)F)cc1,active
3,C[C@H](CO)N1C[C@H](C)[C@@H](CN(C)C(=O)Nc2ccccc2)Oc2ccc(NC(=O)Nc3ccc(C(F)(F)F)cc3)cc2CC1=O,inactive
4,Cc1ccc(S(=O)(=O)N(C)C[C@H]2Oc3cc(C#Cc4ccccc4)ccc3S(=O)(=O)N([C@@H](C)CO)C[C@H]2C)cc1,inactive
5,COc1ccc(NC(=O)Nc2ccc3c(c2)C(=O)N([C@@H](C)CO)C[C@@H](C)[C@@H](CN(C)Cc2ccc(C(F)(F)F)cc2)O3)cc1,active
6,C[C@@H]1CN([C@H](C)CO)S(=O)(=O)c2ccc(C#CCN(C)C)cc2O[C@H]1CN(C)S(=O)(=O)c1cccc(F)c1,inactive
7,COc1ccc(S(=O)(=O)N(C)C[C@H]2OCCCC[C@H](C)Oc3ccc(NC(=O)C4CCCCC4)cc3C(=O)N([C@@H](C)CO)C[C@H]2C)cc1,inactive
8,CCc1nc2ccc(C(=O)Nc3cc(-c4ccccc4)ccc3OC)cn2c1N(C)CCCc1ccccc1,inactive
9,COC(=O)c1c(CC[C@@H](CO)NC(=O)N[C@H](Cn2cc(C3(O)CCCCC3)nn2)C(C)C)oc(C(C)=O)c1C(=O)OC,inactive
10,CC(=O)n1cc([C@H]2C=C(C(=O)N3CCN(C)CC3)O[C@@H](OCc3ccc(CO)cc3)C2)c2ccccc21,inactive
11,C[C@@H]1CCCCO[C@@H](CN(C)Cc2ccncc2)[C@H](C)CN([C@@H](C)CO)C(=O)c2cc(NC(=O)Nc3ccccc3)ccc2O1,inactive
12,C[C@@H]1CCCCO[C@H](CN(C)Cc2ccncc2)[C@H](C)CN([C@@H](C)CO)C(=O)c2cc(NC(=O)Cc3ccccc3)ccc2O1,inactive
13,C[C@H](NC(=O)N(C)C[C@H]1OCc2ccccc2-c2c(n(C)c3ccccc23)C(=O)N([C@@H](C)CO)C[C@@H]1C)c1ccccc1,inactive
14,C[C@H](CO)N1C[C@H](C)[C@H](CN(C)CC2CC2)Oc2ccc(NS(=O)(=O)c3ccccc3)cc2CC1=O,inactive
15,C[C@@H]1CN([C@@H](C)CO)C(=O)c2cc(NC(=O)Cc3ccccc3)ccc2O[C@@H](C)CCCCO[C@H]1CN(C)CC1CCCCC1,active
16,CO[C@@H]1CN(C)C(=O)c2cc(NS(C)(=O)=O)ccc2OC[C@H](C)N(C(=O)CN(C)C)C[C@@H]1C,inactive
17,C[C@@H]1CCCCO[C@@H](CN(C)Cc2ccc(C(F)(F)F)cc2)[C@@H](C)CN([C@@H](C)CO)C(=O)c2cc(NS(=O)(=O)c3cn(C)cn3)ccc2O1,inactive
18,CC(=O)Oc1ccc(O)cc1,active
19,C[C@H](CO)N1C[C@H](C)[C@H](CN(C)CC2CCCCC2)OCCCC[C@H](C)Oc2ccc(NC(=O)CCCN(C)C)cc2C1=O,inactive
20,CN(C)Cc1cn(CC[C@@H]2CC[C@H](NS(=O)(=O)c3ccccc3)[C@H](CO)O2)nn1,inactive
21,C[C@H]1CN([C@@H](C)CO)C(=O)Cc2cc(NC(=O)CCN3CCOCC3)ccc2O[C@H]1CN(C)S(=O)(=O)c1cn(C)cn1,inactive
22,C[C@H](CO)N1C[C@H](C)[C@H](CN(C)CC2CCCCC2)OCCCC[C@H](C)Oc2ccc(NC(=O)Cc3ccccc3)cc2C1=O,inactive
23,Cc1noc(C)c1S(=O)(=O)N(C)C[C@@H]1Oc2c(NS(=O)(=O)c3ccccc3)cccc2C(=O)N([C@H](C)CO)C[C@@H]1C,inactive
24,Nc1nc2nc[nH]c2c(=O)[nH]1,inactive

row,SMILES,cytotoxicity call
1,CO[C@H]1CN(C)C(=O)c2ccc(NS(=O)(=O)c3cn(C)cn3)cc2OC[C@H](C)N(CC2CC2)C[C@@H]1C,inactive
2,CO[C@H]1CN(C)C(=O)c2ccc(NC(=O)NC(C)C)cc2OC[C@@H](C)N(Cc2ccc(-c3ccccn3)cc2)C[C@H]1C,inactive
3,C[C@@H]1CCCCO[C@H](CN(C)C(=O)Cc2ccccc2)[C@@H](C)CN([C@H](C)CO)C(=O)c2cc(NC(=O)Cc3ccccc3)ccc2O1,inactive
4,C[C@H](CO)N1C[C@H](C)[C@H](CN(C)S(C)(=O)=O)Oc2ccc(NC(=O)Cn3cnnn3)cc2CC1=O,inactive
5,C[C@@H]1CN([C@@H](C)CO)C(=O)c2cc(NC(=O)Cc3ccccc3)ccc2O[C@@H](C)CCCCO[C@H]1CN(C)Cc1ccccc1,inactive
6,CN(C)CCCNC(=O)C[C@@H]1CC[C@@H]2[C@H](COC[C@H](O)CN2S(=O)(=O)c2ccc(Cl)cc2)O1,inactive
7,C[C@H]1CN([C@@H](C)CO)C(=O)c2cc(NC(=O)CCCN(C)C)ccc2O[C@@H]1CN(C)C(=O)Nc1ccc2c(c1)OCO2,inactive
8,COc1ccc(S(=O)(=O)Nc2ccc3c(c2)C(=O)N([C@H](C)CO)C[C@H](C)[C@H](CN(C)C(=O)Nc2ccc(C(F)(F)F)cc2)OCCCC[C@H](C)O3)cc1,inactive
9,COCC#Cc1ccc2c(c1)O[C@H](CN(C)C(=O)Nc1ccc(OC)cc1)[C@H](C)CN([C@H](C)CO)S2(=O)=O,inactive
10,Nc1cccc2c(=O)[nH][nH]c(=O)c12,inactive
11,C[C@@H]1CN([C@@H](C)CO)C(=O)c2cccc(NC(=O)CCCCCC(=O)Nc3ccccc3N)c2O[C@@H]1CN(C)Cc1ccc(Oc2ccccc2)cc1,active
12,C[C@@H]1CCCCO[C@@H](CN(C)Cc2ccc(C(F)(F)F)cc2)[C@@H](C)CN([C@@H](C)CO)C(=O)c2cc(NC(=O)C3CCCCC3)ccc2O1,inactive
13,C[C@@H]1CN([C@@H](C)CO)S(=O)(=O)c2ccc(Br)cc2O[C@@H]1CN(C)C(=O)NC1CCCCC1,inactive
14,CC(=O)OCC(=O)O[C@@H]1[C@H]2[C@@H](OC(=O)c3ccccc3)[C@@H](C)C[C@]2(O)[C@H](OC(C)=O)[C@@]2(C)[C@H](OC(C)=O)[C@]1(OC(C)=O)C[C@H]1C(=O)C(C)(C)C[C@@H]12,inactive
15,C[C@H]1CNC(=O)[C@@H](CC(=O)N(CCOC(=O)NCCCCCC(=O)NO)Cc2ccccc2)C/C=C/CC[C@H](NC(=O)OC(C)(C)C)C(=O)O1,inactive
16,CNC[C@H]1Oc2ccc(NC(=O)Cn3cnnn3)cc2CC(=O)N([C@@H](C)CO)C[C@H]1C,inactive
17,C[C@H](CO)N1C[C@H](C)[C@H](CN(C)S(=O)(=O)c2ccccc2)Oc2c(NC(=O)Nc3cccc4ccccc34)cccc2C1=O,inactive
18,C[C@H]1CCCCO[C@H](CN(C)Cc2ccc(C(F)(F)F)cc2)[C@@H](C)CN([C@@H](C)CO)C(=O)c2cc(NC(=O)C3CCCCC3)ccc2O1,active
19,C[C@@H]1CN([C@H](C)CO)C(=O)c2cc(NC(=O)CCN3CCOCC3)ccc2O[C@H]1CN(C)S(=O)(=O)c1ccc(F)cc1,inactive
20,COc1ccc(COC[C@]23N=C4SCc5ccccc5CN4[C@H](c4ccccc4O2)[C@H]3CO[Si](C)(C)C(C)(C)C)cc1,inactive
21,COCC(=O)Nc1ccc2c(c1)C(=O)N(C)[C@@H]1CC[C@H](CC(=O)N3CCc4ccccc4C3)O[C@H]1CO2,inactive
22,COc1ccc(S(=O)(=O)Nc2cccc3c2O[C@H](CN(C)S(=O)(=O)c2ccc(OC)cc2)[C@H](C)CN([C@H](C)CO)C3=O)cc1,inactive
23,C[C@@H]1CN([C@H](C)CO)C(=O)CCCn2nncc2CO[C@H]1CN(C)C(=O)Nc1ccccc1C(F)(F)F,active
24,CC(=O)N1CCN(CCOc2ccc(C3CCN(C4=Nn5c(nnc5C(F)(F)F)CC4)CC3)cc2)CC1,active

row,SMILES,cytotoxicity call
1,C[C@@H]1CCCCO[C@H](CN(C)CC2CCCCC2)[C@H](C)CN([C@H](C)CO)C(=O)c2cc(NC(=O)Nc3ccccc3)ccc2O1,active
2,O=C1C(=Cc2cccs2)CCCC1=Cc1cccs1,inactive
3,C=CCC[C@H](Cc1ccc(F)cc1)C(=O)OC[C@@H](NC(=O)[C@@H](CC=C)CC(=O)N[C@H](CO)Cc1ccccc1)C(C)(C)C,inactive
4,CCCN(C)C[C@@H]1OCCCC[C@@H](C)Oc2ccc(NC(=O)CCC(F)(F)F)cc2C(=O)N([C@@H](C)CO)C[C@@H]1C,inactive
5,C[C@@H]1CN([C@@H](C)CO)C(=O)c2c(c3ccccc3n2C)-c2ccccc2CO[C@@H]1CN(C)Cc1ccc2c(c1)OCO2,inactive
6,C[C@@H]1CN([C@H](C)CO)C(=O)c2cc(NC(=O)Nc3ccc(C(F)(F)F)cc3)ccc2O[C@@H](C)CCCCO[C@@H]1CN(C)Cc1ccccc1,active
7,COc1ccc(NC(=O)N[C@@H]2CC[C@H](CCNC(=O)CN3CCOCC3)O[C@@H]2CO)cc1,inactive
8,C[C@@H]1CCCCO[C@@H](CN(C)C(=O)Nc2ccc3c(c2)OCO3)[C@H](C)CN([C@H](C)CO)C(=O)c2cc(NC(=O)Nc3ccccc3)ccc2O1,active
9,CNC[C@@H]1OCCCC[C@@H](C)Oc2ccc(NC(=O)Nc3ccc(C(F)(F)F)cc3)cc2C(=O)N([C@H](C)CO)C[C@@H]1C,inactive
10,OC[C@H]1CCCN1CC1CC1,inactive
11,C[C@@H]1CN([C@@H](C)CO)C(=O)c2cc(NC(=O)Nc3cccc4ccccc34)ccc2O[C@@H](C)CCCCO[C@H]1CN(C)CC1CCCCC1,active
12,COC1=C2C[C@H](C)C[C@H](OC)[C@@H](O)[C@H](C)/C=C(\C)[C@H](OC(N)=O)[C@H](OC)/C=C/C=C(\C)C(=O)NC(=CC1=O)C2=O,active
13,C[C@H]1CCCCO[C@@H](CN(C)S(=O)(=O)c2ccccc2)[C@@H](C)CN([C@@H](C)CO)C(=O)c2cc(NC(=O)Nc3ccc(C(F)(F)F)cc3)ccc2O1,active
14,COc1ccccc1CN(C)C[C@H]1OCc2ccccc2-c2c(n(C)c3ccccc23)C(=O)N([C@@H](C)CO)C[C@@H]1C,inactive
15,C[C@@H]1CN([C@@H](C)CO)S(=O)(=O)c2ccc(C3=CCCC3)cc2O[C@@H]1CN(C)C(=O)Cc1ccncc1,inactive
16,C[C@H](CO)N1C[C@H](C)[C@@H](CN(C)C(=O)NC2CCCCC2)OCCCC[C@H](C)Oc2ccc(NS(=O)(=O)c3cccs3)cc2C1=O,inactive
17,COCC(=O)N1C[C@@H](C)[C@H](OC)CN(C)C(=O)c2cc(NC(=O)c3ccc(F)cc3)ccc2OC[C@H]1C,inactive
18,COc1ccc(S(=O)(=O)N(C)C[C@H]2OCCCC[C@@H](C)Oc3ccc(NC(=O)Nc4ccc(F)cc4)cc3C(=O)N([C@@H](C)CO)C[C@@H]2C)cc1,inactive
19,O=C(O)c1cnns1,inactive
20,COc1ccccc1S(=O)(=O)N(C)C[C@H]1Oc2cc(Br)ccc2S(=O)(=O)N([C@H](C)CO)C[C@H]1C,inactive
21,C[C@@H]1CN([C@H](C)CO)C(=O)c2c(c3ccccc3n2C)-c2ccccc2CO[C@H]1CN(C)Cc1ccc(Oc2ccccc2)cc1,inactive
22,COc1ccncc1-c1ccccc1CN(C(=O)c1ccc(-c2ccc(C#N)cc2)o1)c1ccc(N2CCNCC2)cc1,active
